This is part of a sample that, as a whole, favours compounds with a hit. Of some 79,000 tested, about 15% had one in any assay. Calls of active or inactive are those of the source. No stated cut-off is given here; in the data, active means growth inhibition above about 70%; inactive means the rest.
Key:
[1] = NCI Yeast Anticancer Drug Screen. Data for the rad52 strain (AID 147);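 further: 0% = growth of vehicle-treated control cultures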; settings: S. cerevisiae rad52 mutant growth inhibition, active compounds read high
In short: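 Compounds are applied to a genetically defined yeast strain lacking normal DNA damage repair, and inhibition of growth is expressed relative to cultures given vehicle only.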

[2] = NCI Yeast Anticancer Drug Screen. Data for the wt1 strain (AID 149);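 further: 0% = growth of vehicle-treated wt1 cultures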; settings: S. cerevisiae wt1 strain (SPY 50644) growth inhibition, active compounds read high
In short: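 Readout: yeast growth inhibition, normalised to vehicle controls, in the wt1 strain exposed to test compounds.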

[3] = NCI Yeast Anticancer Drug Screen. Data for the rad50EPP+ strain (AID 151);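 further: 0% = growth of vehicle-treated control cultures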; settings: S. cerevisiae rad50 mutant strain, active compounds read high
In short: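 Compounds were applied to the rad50EPP+ yeast strain, which bears a defined DNA repair alteration, and growth inhibition was determined relative to vehicle-treated cultures.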

[4] = NCI Yeast Anticancer Drug Screen. Data for the mgt1 strain (AID 153); settings: S. cerevisiae mgt1 mutant growth inhibition, active compounds read high
In short: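 Strain: mgt1 yeast, one of a set carrying defined DNA damage repair or cell cycle control alterations. Compound-treated growth compared with vehicle.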

[5] = NCI Yeast Anticancer Drug Screen. Data for the rad50 strain (AID 155);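 further: 0% = growth of vehicle-only cultures of the same strain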; settings: S. cerevisiae rad50 strain growth inhibition, active compounds read high
In short: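 Compounds were tested on a yeast strain with an engineered DNA damage repair alteration; the reported value is growth inhibition normalised to vehicle treatment.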

[6] = NCI Yeast Anticancer Drug Screen. Data for the mec2-1 strain (AID 157); settings: S. cerevisiae mec2-1 strain, active compounds read high
In short: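 Strain: mec2-1 (DNA repair/cell cycle alteration). Compound exposure, then growth measured; inhibition expressed relative to vehicle.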

[7] = NCI Yeast Anticancer Drug Screen. Data for the rad14 strain (AID 159);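 further: 0% = growth of vehicle-treated control cultures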; settings: S. cerevisiae rad14 strain growth inhibition, active compounds read high
In short: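 Compound-treated yeast with a defined DNA-repair lesion; growth inhibition normalised to vehicle-treated cultures.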

[8] = NCI Yeast Anticancer Drug Screen. Data for the sgs1 mgt1 strain (AID 161);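 further: 0% = growth of cultures given vehicle only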; settings: S. cerevisiae sgs1 mgt1 strain, active compounds read high
In short: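 Read-out: growth inhibition vs vehicle controls. Cells: mutant yeast strain deficient in DNA damage repair.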

[9] = NCI Yeast Anticancer Drug Screen. Data for the CLN2oe strain (AID 163);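 further: 0% = growth of vehicle-only control cultures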; settings: S. cerevisiae CLN2oe strain, active compounds read high
In short: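 Growth of a genetically modified yeast strain is measured after compound exposure and compared with cultures given vehicle alone.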

[10] = NCI Yeast Anticancer Drug Screen. Data for the cln2 rad14 strain (AID 165);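 further: 0% = growth equal to vehicle treated cultures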; settings: S. cerevisiae cln2 rad14 strain, active compounds read high
In short: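 Compounds are applied to the cln2 rad14 yeast strain, and growth is then compared with that of vehicle-treated cultures to give inhibition.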

[11] = NCI Yeast Anticancer Drug Screen. Data for the bub3 strain (AID 167); settings: S. cerevisiae bub3 mutant strain, active compounds read high
In short: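 Growth of a checkpoint-deficient yeast mutant is measured after compound exposure. Values represent inhibition relative to vehicle.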

[12] = NCI Yeast Anticancer Drug Screen. Data for the wt2 strain (AID 169);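 further: 0% = growth of vehicle-treated yeast cultures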; settings: S. cerevisiae wt2 strain growth inhibition, active compounds read high
In short: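 This strain belongs to a panel of yeast strains with defined genetic alterations in DNA damage repair or cell cycle control. Compounds are applied, and growth inhibition is measured against vehicle-treated cultures.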

[13] = NCI Yeast Anticancer Drug Screen. Data for the mlh1 strain (AID 171);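 further: 0% = growth of vehicle-treated control cultures of the same strain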; settings: S. cerevisiae mlh1 strain growth inhibition, active compounds read high
In short: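 Growth of the mutant yeast strain after compound exposure, expressed as inhibition relative to vehicle-only controls.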

[14] = NCI Yeast Anticancer Drug Screen. Data for the sgs1 strain (AID 173);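 further: 0% = growth of vehicle-only control cultures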; settings: S. cerevisiae sgs1 mutant, active compounds read high
In short: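 Growth of a yeast strain bearing a defined genetic alteration is measured after compound treatment. Inhibition is expressed relative to vehicle-only controls.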

[15] = NCI Yeast Anticancer Drug Screen. Data for the mlh1 rad18 strain (AID 175); settings: S. cerevisiae mlh1 rad18 strain growth inhibition, active compounds read high
In short: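 Read-out is yeast growth inhibition, calculated against vehicle-only controls. The compound was applied to a strain engineered with DNA damage repair alterations.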

[16] = NCI Yeast Anticancer Drug Screen. Data for the rad18 strain (AID 177); settings: S. cerevisiae rad18 mutant growth inhibition, active compounds read high
In short: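 Growth of the mutant yeast strain after compound exposure, normalised to vehicle-only cultures.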

[17] = at 5.0 µM (retest, dose inferred, filed as 0.5)
[18] = at 50.0 µM (retest, dose inferred, filed as 5.0)

Measured: growth inhibition

CC1CN(/N=C\c2ccc([N+](=O)[O-])o2)C(=O)O1 (stereo not drawn)
inactive: [1]; at 1.2 µM 1% | [1]; at 3.7 µM 3% | [1]; at 11.0 µM 9% | [1]; at 33.0 µM 19% | [1]; at 100.0 µM 59% | [2]; at 1.2 µM -2% | [2]; at 3.7 µM -2% | [2]; at 11.0 µM -2% | [2]; at 33.0 µM 1% | [2]; at 100.0 µM 10% | [3]; at 1.2 µM 0% | [3]; at 3.7 µM -1% | [3]; at 11.0 µM 4% | [3]; at 33.0 µM 15% | [3]; at 100.0 µM 48% | [4]; at 1.2 µM -1% | [4]; at 3.7 µM -1% | [4]; at 11.0 µM -1% | [4]; at 33.0 µM -1% | [4]; at 100.0 µM 9% | [5]; at 1.2 µM 9% | [5]; at 3.7 µM 46% | [5]; [17] 8% | [5]; at 11.0 µM 32% | [5]; at 33.0 µM 24% | [5]; [18] 53% | [6]; at 1.2 µM 2% | [6]; at 3.7 µM 4% | [6]; [17] -25% | [6]; at 11.0 µM 6% | [6]; at 33.0 µM 12% | [6]; [18] 46% | [6]; at 50.0 µM 20.6% | [6]; at 100.0 µM 45% | [7]; at 1.2 µM 0% | [7]; at 3.7 µM -3% | [7]; at 11.0 µM -2% | [7]; at 33.0 µM 10% | [7]; at 100.0 µM 47% | [8]; [17] 27% | [9]; at 1.2 µM -7% | [9]; at 3.7 µM -6% | [9]; at 11.0 µM -3% | [9]; at 33.0 µM -7% | [9]; at 100.0 µM -6% | [10]; [17] -3% | [10]; [18] 45% | [10]; at 50.0 µM 18.9% | [11]; at 1.2 µM -1% | [11]; at 3.7 µM 3% | [11]; [17] -8% | [11]; at 11.0 µM 0% | [11]; at 33.0 µM 2% | [11]; [18] 14% | [11]; at 50.0 µM 14.1% | [11]; at 100.0 µM 9% | [12]; at 1.2 µM -3% | [12]; at 3.7 µM 6% | [12]; at 11.0 µM -3% | [12]; at 33.0 µM -1% | [12]; at 100.0 µM 18% | [13]; at 1.2 µM 0% | [13]; at 3.7 µM -2% | [13]; at 11.0 µM -1% | [13]; at 33.0 µM 3% | [13]; at 100.0 µM 16% | [14]; at 1.2 µM 7% | [14]; at 3.7 µM 11% | [14]; at 11.0 µM 27% | [14]; at 33.0 µM 56% | [15]; [17] 18%
active: [5]; at 50.0 µM 75.7% | [5]; at 100.0 µM 72% | [8]; [18] 83% | [8]; at 50.0 µM 86.1% | [14]; at 100.0 µM 87% | [15]; [18] 71% | [15]; at 50.0 µM 85.8% | [16]; at 1.2 µM 78% | [16]; at 3.7 µM 85% | [16]; at 11.0 µM 88% | [16]; at 33.0 µM 93% | [16]; at 100.0 µM 97%

CCCN=Cc1cc(Cc2ccc(O)c(C=NCCC)c2)ccc1O
active: [1]; at 1.2 µM 70% | [1]; at 3.7 µM 95% | [1]; at 11.0 µM 98% | [1]; at 33.0 µM 98% | [1]; at 100.0 µM 97% | [2]; at 3.7 µM 97% | [2]; at 11.0 µM 98% | [2]; at 33.0 µM 99% | [2]; at 100.0 µM 99% | [3]; at 3.7 µM 85% | [3]; at 11.0 µM 96% | [3]; at 33.0 µM 98% | [3]; at 100.0 µM 99% | [4]; at 3.7 µM 97% | [4]; at 11.0 µM 99% | [4]; at 33.0 µM 98% | [4]; at 100.0 µM 97% | [5]; at 1.2 µM 70% | [5]; at 3.7 µM 97% | [5]; [17] 93% | [5]; at 11.0 µM 99% | [5]; at 33.0 µM 99% | [5]; [18] 99% | [5]; at 50.0 µM 91% | [5]; at 100.0 µM 98% | [6]; at 1.2 µM 92% | [6]; at 3.7 µM 98% | [6]; [17] 99% | [6]; at 11.0 µM 99% | [6]; at 33.0 µM 98% | [6]; [18] 99% | [6]; at 50.0 µM 91.5% | [6]; at 100.0 µM 98% | [7]; at 3.7 µM 97% | [7]; at 11.0 µM 98% | [7]; at 33.0 µM 99% | [7]; at 100.0 µM 98% | [8]; at 50.0 µM 92.2% | [9]; at 1.2 µM 78% | [9]; at 3.7 µM 97% | [9]; at 11.0 µM 98% | [9]; at 33.0 µM 99% | [9]; at 100.0 µM 98% | [10]; at 50.0 µM 91.4% | [11]; at 3.7 µM 95% | [11]; at 11.0 µM 98% | [11]; at 33.0 µM 98% | [11]; at 50.0 µM 90.8% | [11]; at 100.0 µM 97%
inactive: [2]; at 1.2 µM 64% | [3]; at 1.2 µM 27% | [4]; at 1.2 µM 45% | [7]; at 1.2 µM 57% | [8]; [17] -15% | [8]; [18] -85% | [10]; [17] -41% | [10]; [18] -84% | [11]; at 1.2 µM 64% | [11]; [17] -49% | [11]; [18] -86%

Source: PubChem BioAssay (NCI)
